This note sets out measurements from PubChem BioAssay AID1745849 (National Center for Advancing Translational Sciences (NCATS), 2022).

Each structure is given as a SMILES string. In all, about 2,100 compounds went through this assay and about 320 (15%) were called active. Roughly 52% stayed inconclusive and do not appear here. The call rests on the fitted dose curve; in most records, active means well fitted cell-killing curve with a large enough effect; inconclusive means small, poorly fitted or top-dose-only effect, or effect the other way; inactive means flat fitted curve, though single readings scatter. This is one part of the list. Entries that show only a call come without a potency.
Potency means the concentration at half of the fitted maximal effect.

The nature of the test: Viability Counterscreen for CMV-Luciferase Assay of Inhibitors of ATXN expression. Further: nearly all actives have a fitted effect of over 55% in size. The following applies: HEK-293 CMV-luciferase cells viability, protease fluorescence, 24 h. An excerpt: PI: Daniel Scoles Ph.D. University of Utah School of Medicine, Salt Lake City, Utah MLPCN Grant: NS073009 Spinocerebellar ataxia type 2 (SCA2) is a multisystem neurodegenerative disease caused by a dominantly acting mutation leading to expansion of a polyQ domain in the ataxin-2 protein (ATXN2). SCA2 patients develop progressive ataxia and later lose function in other neuronal systems. Prominent parkinsonian signs develop in some patients. Like many neurodegenerative disorders, no symptomatic or disease-modifying treatments are known. The primary objective of the proposed research is to identify compounds inhibiting ATXN2 expression and to test them for efficacy in SCA2 mouse models. We have developed a cell-based assay paired with an in vivo mouse model using identical luciferase expression constructs. This approach takes advantage of an ATXN2-luciferase transgene, with the luciferase gene flanked by the upstream and downstream portions of the ATXN2 gene. Here we describe a 5-7 dose quantitative high thoroughput screen (qHTS) for compounds lowering ATXN2 expression. We screened the NIH Molecular Libraries Small Molecule Repository (MLSMR) and NCGC's mechanistically annotated (MIPE) and drug repurposing (NPC) collections of compounds for lowering expression of an ATXN2-luciferase reporter in HEK-293 cells. The assay is a multiplexed cell viability assay to ensure target reduction in the absence of cytotoxicity. Secondary qHTS assays included a CMV-luciferase reporter expressed in HEK-293 cells as well as a biochemical assay using recombinant luciferase to detect inhibitors of the reporter enzyme. Compounds that inhibit ATXN2 expression but is not cytotoxic were selected for confirmatory and secondary screens.
PROTOCOL TABLE (as described by Inglese J, Shamu CE and Guy RK. 2007) SEQUENCE No. (e.g., 1, 2, 3, etc.); […] (e.g., Cells, Incubation, Reagent, etc.); VALUE; DESCRIPTION. 1; Cells; 4 uL; white, solid bottom, 1536-well Greiner assay plate. 2; Incubation; 2 hr; 37 degree C in 5% humidified CO2. 3; Compounds; 23 nL; Kalypsis pintool (Wako USA) equipped with a 1536-well pin head. 4; Incubation; 24 hr; 37 degree C in 5% humidfified CO2. 5; Reagent; 1 uL; Gly-Phe-7-Amino-4-trifluoromethylcoumarin. 6; Incubation; 30 min; 37 degree C in 5% humidfified CO2. 7; Detection; Fluorescence; Viewlux plate reader (PerkinElmer). 8; Reagent; 3 uL; SteadyGlo luciferase solution (Promega). 9; Incubation; 5 min; room temperature. 10; Detection; Luminescence; ViewLux plate reader (PerkinElmer). NOTES (numbers refer to Sequence numbers above) 1. HEK-293 cells expressing CMV-luciferase reporter (designated as SC cells) were suspended in phenol-red free DMEM and dispensed in assay plates using a Multidrop Combi dispenser (Thermo Fisher Scientific). 2. Assay plates were incubated. Evaporation was prevented by covering assay plates with metal lids containing holes to allow gas diffusion. 3. Compounds were added in a dose response manner with the final concentrations of 57, 11.4, 2.28, 0.46, 0.091, 0.018, 0.0037 uM. Vehicle-only plates, with DMSO being pin-transferred to columns 5-48, were inserted uniformly at the beginning and the end of each library to monitor and record any shifts in assay performance. 5. 125 uM Gly-Phe-7-Amino-4-trifluoromethylcoumarin (MP Biomedicals) working concentration was used at a final concentration of 25 uM. 7. To assess cell viability; the assay plates were read using the ViewLux high-throughput CCD imager (PerkinElmer), wherein single end-point fluorescence measurement was acquired (excitation 405/10; emission 540/25 nm). 8. Detection reagent SteadyGlo Luciferase (Promega) was added to the assay plate. 10. Luminescence is then measured on the ViewLux imager equipped with a clear emission filter using a 2 sec exposure. […]
In the case of `COc1ccc(/C=C2\CN(Cc3ccccc3)C/C(=C\c3ccc(OC)c(O)c3)C2=O)cc1O`, the Potency is 10 µM (active).

With `Cc1ccc(-c2csc(N3CCN(c4cc5c(cc4Cl)nc(-c4ccncc4)n5CCOCCO)CC3)n2)cc1`, the Potency entry is “inactive”.

Regarding `CCCCC(=O)NNC(=S)NC(=O)c1ccc(C)cc1`, the Potency result was “inactive”.

`Cc1c(N/N=C(\C#N)C(=O)c2ccc(Cl)cc2)c(=O)n(-c2ccccc2)n1C`: the Potency is 2.51 µM (active).

Regarding `CC(=O)Nc1ccc(CNc2nc(NC(C)C)nc3cc(-c4ccccc4)sc23)cc1`, the Potency was 25.1 µM (active).

Turning to `CCOC(=O)COc1ccc(Br)cc1/C=C/c1[nH]c(=O)[nH]c(=O)c1[N+](=O)[O-]`, the Potency entry is “inactive”.

As to `CCOc1ccccc1NC(=O)CCCc1nc2ccccc2c(=O)[nH]1`, the Potency result is “inactive”.

Regarding `COc1cc(/C=C2\SC(=O)N(CC(=O)Nc3ccccc3F)C2=O)cc(Cl)c1O`, the Potency entry was “inactive”.

As to `Cc1ccc2c(CC(=O)NNC(=O)c3ccccc3O)coc2c1`, the Potency entry was “inactive”.

As to `CCCCC1C(=O)CC[C@H]2[C@@H]1CC(=O)[C@@H]2C/C=C\CCCC(=O)O` (stereo partly drawn), the Potency entry is “inactive”.

As to `CC(C)COc1cccc(C(=O)N(CC(=O)Nc2ccccc2C(F)(F)F)Cc2ccco2)c1`, the Potency result is “inactive”.

With `CC(C)=CCc1c(O)cc2oc3c(CC=C(C)C)c(O)c(O)c(CC=C(C)C)c3c(=O)c2c1O`, the Potency result is “inactive”.

Turning to `Cc1ccnc(NC(=O)CCCc2c[nH]c3ccccc23)c1`, the Potency entry was “inactive”.

With `COc1ccc(-c2csc3ncnc(Sc4nnnn4C)c23)cc1`, the Potency entry is “inactive”.

For `CC(C)(C)n1nnnc1C(c1cccs1)N(Cc1ccc(Cl)cc1)CC1CCCO1` (stereo not drawn), the Potency result was “inactive”.

Take `CC(=NNC(=O)c1ccncc1)c1ccc(O)cc1O`: the Potency entry was “inactive”.

Take `CC(C)n1c(NCc2cc(Cl)ccc2O)nc2ccccc21`: the Potency result is “inactive”.

As for `Cc1cc(C)c2c(c1)/C(=C/C(=O)c1ccc(Br)s1)C(=O)N2`, the Potency was 3.16 µM (active).

With `OC[C@@H]1CN(Cc2ccc(-c3ccccc3)cc2)C[C@H](n2cnc3c(Nc4ccccc4)ncnc32)O1`, the Potency was 22.4 µM (active).

Regarding `Oc1c(C(Nc2cccc(C(F)(F)F)c2)c2ccncc2)ccc2cccnc12` (stereo not drawn), the Potency was 8.91 µM (active).

As to `Cc1ccc(NC(=O)COc2ccc(Br)cc2CO)cc1S(=O)(=O)N1CCOCC1`, the Potency entry is “inactive”.

On to `CCOC(=O)c1c(C)sc2c1N(C(=O)CN(CC)CC)c1cc(Cl)ccc1S2`, for which the Potency is 15.8 µM (active).

On to `CC(=O)c1ccc(NC(=O)COC(=O)c2c3c(nc4ccccc24)/C(=C\c2cccs2)CCC3)cc1`, for which the Potency result was “inactive”.

In the case of `N#Cc1ccccc1NC(=O)C1SC(=Nc2ccccc2)C(C(=O)Nc2ccc(Cl)cc2)=C1N` (stereo not drawn), the Potency result is “inactive”.

For `Cc1cc(C)c2nc(NNC(=O)c3cc(-c4cccs4)nc4ccccc34)sc2c1`, the Potency result is “inactive”.

As to `CC(C)=CCc1ccc(O)c(=O)cc1C(C)C`, the Potency result is “inactive”.

In the case of `CN(c1ccc(OCC(=O)N2CCN(c3ccc(F)cc3)CC2)cc1)S(=O)(=O)c1cccs1`, the Potency result was “inactive”.

As for `NC(N)=N/N=C/c1ccc2cccc(OCc3ccccc3)c2n1`, the Potency was 14.1 µM (active).

With `CCOC(=O)c1c(NC(=O)COC(=O)CNC(=O)c2ccco2)sc(C)c1C`, the Potency result was “inactive”.

`CC(=O)c1ccc(S(=O)(=O)N2CCN(CCOc3ccc(Br)cc3)CC2)cc1`: the Potency result was “inactive”.

`CCN(CC)CCNC(=O)c1ccc(NC(=O)Cc2cccc3ccccc23)cc1`: the Potency result is “inactive”.

`O=c1c2c(-c3ccccc3)csc2nc2c3ccccc3c(NCCN3CCOCC3)nn12`: the Potency entry is “inactive”.

With `c1ccc(Nc2nc(N3CCCCC3)nc(N3CCNCC3)n2)cc1`, the Potency entry was “inactive”.

Consider `O=C(N/N=C/c1cc(Br)ccc1OC(=O)c1ccc(Br)cc1)c1ccncc1`, for which the Potency entry is “inactive”.

Take `CC(NC1=CC(=O)c2cccnc2C1=O)C(O)c1ccccc1` (stereo not drawn): the Potency was 17.8 µM (active).

`O=C(Nc1nc(NC(=O)c2ccco2)n(-c2ccccc2)n1)c1ccccc1`: the Potency was 12.6 µM (active).

Take `O=S(=O)(c1ccc2nc(COc3ccc(Cl)cc3Cl)[nH]c2c1)N1CCOCC1`: the Potency result was “inactive”.

With `COc1cccc(C(=O)Nc2nc(-c3ccc(S(=O)(=O)N4CCOCC4)cc3)cs2)c1`, the Potency result is “inactive”.

Take `COc1ccc(Br)cc1C(=O)NC(=S)Nc1ccc(CN2CCOCC2)cc1`: the Potency result is “inactive”.

On to `Cn1c(/C=C/c2ccc(Cl)cc2Cl)c([N+](=O)[O-])c(=O)n(C)c1=O`, for which the Potency was 10 µM (active).

Regarding `CCOC(=O)C1CCN(c2ncnc3c2cnn3-c2ccc(Cl)cc2)CC1`, the Potency result is “inactive”.

As to `CCOC(=O)C1CCN(C(=O)c2c(C)oc3c2C(=O)c2ccccc2C3=O)CC1`, the Potency was 15.8 µM (active).

For `COc1ccc(CC2C(=O)NC(C)C(=O)N(C)C3Cc4ccc(cc4)Oc4cc(ccc4O)CC(C(=O)NC(C)C(=O)NC(C)C(=O)N2C)N(C)C3=O)cc1` (stereo not drawn), the Potency was 0.316 µM (active).

In the case of `CC(C)CC(N)c1csc(NC(=O)Nc2ccccc2C(C)(C)C)n1` (stereo not drawn), the Potency entry was “inactive”.

Consider `O=[N+]([O-])c1cc(CN2CCN(c3ccccc3)CC2)c(O)c2ncccc12`, for which the Potency was 11.2 µM (active).

Take `COc1cccc(OC)c1C(=O)OCC(=O)NC(=O)NCc1ccccc1`: the Potency entry was “inactive”.

As for `Cc1ccc(-c2cc(-c3ccccc3)nc(NN)n2)cc1`, the Potency entry was “inactive”.

`Cc1cc(C)c(CSc2ncc(-c3ccc([N+](=O)[O-])cc3)[nH]2)c(C)c1`: the Potency result was “inactive”.

`Nn1cnnc1N/N=C/c1cc(Br)cc(Br)c1O`: the Potency entry is “inactive”.

For `O=C(O)CSc1cc(NS(=O)(=O)c2ccc(Cl)cc2)c2ccccc2c1O`, the Potency entry was “inactive”.

Regarding `COc1ccccc1-c1ccc2c(c1)C(C)(Cc1cccc(F)c1)C(=O)N2` (stereo not drawn), the Potency result is “inactive”.

Consider `CC1CCC(CN2C(Nc3ccccc3)=NC[C@@H]2Cc2ccccc2)CC1` (stereo partly drawn), for which the Potency entry is “inactive”.

Regarding `COc1ccc2nc(C)cc(NCc3ccc(F)cc3)c2c1`, the Potency entry was “inactive”.

Take `O=C(Nc1cccc2ccccc12)OC1C=CS(=O)(=O)C1` (stereo not drawn): the Potency result is “inactive”.

In the case of `N#Cc1c(N)n(C2OC(CO)C(O)C2O)c2ncnc(N)c12` (stereo not drawn), the Potency was 1.41 µM (active).

For the molecule `Cc1ccccc1C(=O)/C(C#N)=N/Nc1c(C)n(C)n(-c2ccccc2)c1=O`, the Potency was 10 µM (active).

As to `O=C(/C=C/c1ccccc1)NC(=S)NNC(=O)c1cnccn1`, the Potency was 10 µM (active).

On to `OC1(c2ccc(Cl)cc2)CCN(Cc2c[nH]c3ccccc23)CC1`, for which the Potency entry was “inactive”.

Consider `COc1ccc(NC2=NCC(Cc3ccc(Br)cc3)S2)cc1` (stereo not drawn), for which the Potency result was “inactive”.

`COc1cc(C(=O)OC(C)C(=O)N2CCc3ccccc3C2)ccc1OCC(=O)N1CCOCC1` (stereo not drawn): the Potency result is “inactive”.

Regarding `Cc1cc(N2CCN(Cc3nc(-c4ccc(Cl)cc4)oc3C)CC2)cc(C)n1`, the Potency result was “inactive”.

As to `CCN(CC)CCNc1ccnc2cc(Cl)ccc12`, the Potency entry is “inactive”.

As for `CCC1=C(CC2NCCc3ccccc32)CC2c3cc(OC)c(OC)cc3CCN2C1` (stereo not drawn), the Potency was 10 µM (active).
